# Sampled rows, rich in hits. Any-hit rate of the full collection: about 1.6%.
# Phagocyt inh = inhibitors of macrophage phagocytosis; J774A.1 macrophage IgG-bead phagocytosis, imaging; inhibition, % at 5 µM; 0.07% of 110,000 active; AID 1029;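 active = inhibition above the mean of the plate negative controls plus 5 SD, cut at about 13% in these data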;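 note: phagocytic index as fraction of beads internalized from green versus red external bead signal; plate controls were DMSO negative control for no effect and cytochalasin-D positive control for full effect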
# TNFa cytotox = toxic to HUVEC cells under TNF alpha stimulation; 0.17% of 93,000 active; cell count reduction, % at 2 µM; HUVEC TNFalpha-stimulated, Hoechst cell count, imaging; AID 848;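 active = cell count reduction exceeding the screen mean by over 5 SD, scaled to untreated wells per plate, cut at about 78% in these data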;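 note: cells counted after 24 h of TNF alpha exposure following the 1 h pretreatment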
# Insulin prom inh = TRM-6 insulin promoter activity inhibition; inhibition, % at 2 µM; TRM-6 cells (human fetal islet line), insulin promoter-eGFP reporter, imaging; reporter expression induced with tamoxifen; 0.9% of 130,000 active; AID 1273;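 active = inhibition above the mean plus 3 SD, with well images judged a real hit on visual review, cut at about 60% in these data, passing the limit was not always enough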
# E-sel TNF inh = blocks E-selectin expression induced by TNF alpha; HUVEC TNFa-induced E-selectin immunofluorescence, high content; inhibition, % at 2 µM; 0.71% of 120,000 active;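 active = inhibition above the batch mean plus 3 SD, and confirmed as a hit on visual image review, cut at about 43% in these data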;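 note: 0% = TNF-stimulated DMSO wells and 100% = unstimulated control wells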
# cytoskel mod = modifiers of cytoskeleton assembly. HUVEC TNFa F-actin phalloidin imaging, high content. inhibition, % at 2 µM. 0.18% of 91,000 active;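 active = inhibition above the batch mean plus 3 SD and confirmed as a hit by visual image inspection, cut at about 30% in these data, passing the limit was not always enough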
# VCAM1 TNFa inh = reduces TNF alpha induced VCAM1 expression in HUVEC; 0.48% of 95,000 active; inhibition, % at 2 µM; HUVEC TNFa-induced VCAM-1 immunofluorescence, high-content imaging;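 active = inhibition above the batch mean plus 3 SD, with images confirmed as a hit by eye, cut at about 37% in these data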;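 note: 0% = TNF-stimulated DMSO wells and 100% = unstimulated control wells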
# * marks the source's active call; other numbers are inactive results; nt = not tested or not shown; + = active, no number.
SMILES,Phagocyt inh,TNFa cytotox,Insulin prom inh,E-sel TNF inh,cytoskel mod,VCAM1 TNFa inh
C=CCNc1nc(N2CCCC2)nc2ccccc12,-1,-25,79*,-8,14,8
COc1ccc(Cl)cc1NC(=S)NCc1ccco1,nt,10,-28,100*,7,18
COc1ccccc1C(=O)Nc1c(C)n(C)n(-c2ccccc2)c1=O,1,-2,nt,43,-35,-7
COc1ccc(/C=N/NC(=O)CCc2c(C)n[nH]c2C)cc1O,0,3,-8,12,nt,-7
Cc1ccc(C)c(C(=O)CCC(=O)NCc2ccc(Cl)cc2)c1,nt,nt,27,nt,nt,nt
CC(NC(=S)Nc1ccc(Cl)cc1)C(c1ccccc1)N1CCOCC1 (centres undefined),-7,nt,7,nt,nt,nt
CCCCCCN=CC1=C(O)C(C(=O)OC)C(C)(C)CC1=O (centres undefined),0,9,93*,12,9,-2
Cc1cc(NCCCCO)n2c(nc3ccccc32)c1C#N,0,-17,-105,-30,-14,-23
C/C(=N\NC(=O)CCc1ccc(S(=O)(=O)N2CCOCC2)cc1)c1ccccc1Cl,nt,nt,nt,-9,nt,nt
CCCCC(=O)Nc1ccccc1C(=O)N1CCOCC1,nt,12,71*,5,3,4
Cc1nn(CCC(N)=S)c2nc(-c3cccs3)cc(C(F)(F)F)c12,-8,nt,10,nt,nt,nt
COC(=O)c1cc(Br)c(=O)n(Cc2ccncc2)c1,-3,6,nt,64*,14,8
CCOc1ccc(S(=O)(=O)N/N=C2/CC(c3ccccc3)Oc3ccccc32)cc1 (centres undefined),0,-20,29,-14,16,-17
Cc1cc(OCc2ccc(F)cc2)nc(-c2ccccc2O)n1,-1,80*,-15,nt,-18,95*
COc1ccc2[nH]c(C)c(CCN3C(=O)C4C5C=CC(C5)C4C3=O)c2c1 (centres undefined),-1,-30,nt,70*,-3,16
CN(c1ccccc1)S(=O)(=O)c1cccc(C(=O)N2CCN(c3ccccn3)CC2)c1,0,82*,nt,nt,-29,42
Cc1cccc(C)c1N1C(=O)C2ON(c3ccccc3)C(c3ccncc3)C2C1=O (centres undefined),0,-26,nt,11,19,-8
COc1ccccc1OCCN(C#N)c1nc(N(C)C)nc(N(C)C)n1,nt,nt,33,nt,nt,nt
Cn1c(NCc2c[nH]c3ccccc23)nc2ccccc21,-3,-25,-9,-31,nt,58*
O=C(Nc1ccc(Cl)cc1C(=O)NCC1CCCO1)c1ccco1 (centres undefined),-2,-18,75*,-3,3,8
O=C1CC(N2CCN(Cc3ccc4c(c3)OCO4)CC2)C(=O)N1c1ccccc1 (centres undefined),1,26,46,13,-3,61*
O=C(O)c1ccc(-c2ccc(Cl)cc2Cl)o1,-1,0,30,61*,-15,-18
CC(C)C(=O)c1cc2c(cc1NC(=O)c1cccs1)OCCO2,nt,12,71*,1,12,-2
COc1ccc(C(C)(C)C)cc1NC(=O)c1cc(S(=O)(=O)N(C)C)ccc1N1CCCC1,-9,nt,nt,-12,nt,nt
CN1Cc2cc(C(=O)c3cc(Cl)cc(CSc4ncccn4)c3O)cnc2NC1=O,nt,66,nt,-1,-45,96*
SMILES,Phagocyt inh,TNFa cytotox,Insulin prom inh,E-sel TNF inh,cytoskel mod,VCAM1 TNFa inh
O=C(CONS(=O)(=O)c1ccc(Cl)cc1)NCCNc1ncc(C(F)(F)F)cc1Cl,nt,nt,-24,nt,nt,nt
CCOc1ccc2nc(NC(=O)CSC3=NCCS3)sc2c1,-1,1,nt,29,-12,-4
COc1ccc(-c2nnn(CCc3nn[nH]n3)n2)cc1,nt,-13,75*,-18,10,-2
Cc1cc2c(cc1C)CSC(c1ccc3ccccc3c1O)SC2,0,4,63*,13,12,11
CC(=O)c1cccc(NC(=O)CN2C(=O)C3C4C=CC(C4)C3C2=O)c1 (centres undefined),2,-43,13,32,14,-68
CCN(CC)S(=O)(=O)c1ccc(C(=O)Oc2cc(C)[nH]c(=O)c2[N+](=O)[O-])cc1,nt,nt,-18,nt,nt,nt
C=CCc1cccc(CNc2c(C)n(C)n(-c3ccccc3)c2=O)c1O,0,2,76*,-6,15,5
O=C(c1ccc(-c2ccccc2)cc1)N1CCN(c2ccccn2)CC1,nt,nt,-20,nt,nt,nt
O=C(CN1C(=O)C2C3C=CC(C3)C2C1=O)Nc1cccc(S(=O)(=O)N2CCCC2)c1 (centres undefined),-2,nt,100*,nt,nt,nt

# Screens: PubChem BioAssay, several laboratories
